# Reference: PubChem BioAssay (Tox21)
# Values without a mark were called inactive. Inconclusive results are not listed. Where a call stands in place of a potency, no number is given. Active and inactive are the calls of the source. Unless noted, calls come from the whole dose curve.
# Assays:
# [1] = Nuclear factor erythroid 2-related factor 2/antioxidant responsive element (Nrf2/ARE) small molecule agonists: qHTS cell viability counter screen in human keratinocytes (AID 1919968; active = well fitted curve in the direction sought with a large enough effect in the repeat runs; an effect the other way counts as inactive or inconclusive; note: nearly all actives have a fitted effect of over 55% in size)
# In short: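 Parallel cytotoxicity read: KeratinoSens HaCaT cells, compound treatment 23 h, viability by CellTiter-Fluor fluorescence 1 h post-reagent.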
# [2] = Nuclear factor erythroid 2-related factor 2/antioxidant responsive element (Nrf2/ARE) small molecule agonists: luciferase reporter gene qHTS assay in human keratinocytes (AID 1919969); note: nearly all actives have a fitted effect of over 35% in size; note: potency is the fitted concentration of half-maximal effect
# [3] = molecular target: Gonadotropin-releasing hormone receptor (Homo sapiens) (UniProt P30968); assay: Human gonadotropin-releasing hormone receptor (GnRHR) small molecule agonists, calcium flux assay in GnRHR-HEK293 cells (AID 1920063); note: nearly all actives have a fitted effect of over 35% in size
# In short: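 Calcium flux, agonist mode, human GnRHR stably integrated in HEK293; dye 1 h at 37 C before compound; Ex/Em=480/540 kinetic read, 3 min; 15 concentrations, triplicate.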
# [4] = molecular target: KiSS-1 receptor (Homo sapiens) (UniProt Q969F8); assay: Human kisspeptin (KISS1R) small molecule agonists, calcium flux assay in KISS1R-HEK293 cells (AID 1920064; active = well fitted curve in the direction sought with a large enough effect in the repeat runs; an effect the other way counts as inactive or inconclusive)
# In short: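 Triplicate 15-concentration series were applied to dye-loaded human KISS1R HEK293 cells, and agonist-evoked calcium fluorescence was captured for 3 min.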
# [5] = G protein-coupled receptor (GPCR) small molecule agonists, calcium flux assay: HEK293 wild type cell line counter screen (AID 1920065)
# In short: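 Non-specific calcium responders were flagged by adding DMSO-dissolved compounds to dye-loaded cells and reading 480/540 nm fluorescence each second for 3 min; ATP served as positive control.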
# [6] = p53 small molecule agonists, cell-based qHTS assay with human liver microsomes (AID 1963577)
# In short: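 Cells carrying a p53-responsive bla reporter were rested 5 h (37 C, 5% CO2) before compound transfer. Human liver microsomes plus NADPH, 0.5 mg/mL final apiece, supplied metabolism during the 16 h 37 C exposure.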
# [7] = p53 small molecule agonists, cell-based qHTS assay with rat liver microsomes (AID 1963578)
# In short: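 Fluorescence from a beta-lactamase reporter under a p53 response element was measured after cells had been incubated 16 h at 37 C with test compound and rat liver microsomes plus NADPH (0.5 mg/mL final each).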
# [8] = p53 small molecule agonists, cell-based qHTS assay with human liver microsomes: qHTS cell viability counter screen (AID 1963579); note: nearly all actives have a fitted effect of over 45% in size
# In short: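 Seed p53RE-bla cells at 4,000 per well; incubate 5 h at 37 C; add compound, human liver microsomes and NADPH; incubate 16 h at 37 C; add CellTiter-Glo; after 30 min at room temperature, read luminescence.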
# [9] = p53 small molecule agonists, cell-based qHTS assay with rat liver microsomes: qHTS cell viability counter screen (AID 1963580); note: nearly all actives have a fitted effect of over 45% in size
# In short: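 After the beta-lactamase ratio was read, CellTiter-Glo was added to the same wells and luminescence measured at 30 min; cells had been treated 16 h at 37 C with compounds, rat liver microsomes and NADPH (0.5 mg/mL final each).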
# [10] = p53 small molecule agonists, cell-based qHTS assay: qHTS cell viability counter screen (AID 1963581); note: nearly all actives have a fitted effect of over 45% in size
# In short: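 Multiplexed with the reporter read, a CellTiter-Glo step (30 min, room temperature) gauges ATP-based viability of HCT-116 p53RE-bla cells after 16 h compound incubation at 37 C.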
# [11] = p53 small molecule agonists, cell-based qHTS assay (AID 1963582; active = well fitted activation curve with a large enough effect in the signal ratio in the repeat runs, not every such curve was filed as active; the % refers to the signal ratio)
# In short: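 Beta-lactamase reporter cells (p53RE-bla) treated with compounds for 16 h at 37 C; FRET substrate, 2 h, room temperature; fluorescence intensity.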
# [12] = molecular target: 5-hydroxytryptamine receptor 2A (Homo sapiens) (UniProt P28223); assay: 5-hydroxytryptamine receptor 2A (HTR2A) small molecule agonists, cell-based qHTS assay (AID 1963587); note: nearly all actives have a fitted effect of over 30% in size
# In short: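 CHO cells stably expressing human HTR2A, plated 18 h, loaded with calcium dye 1 h at 37 C. Agonist mode: compounds added and intracellular calcium fluorescence recorded kinetically for 2 min at 1 sec intervals.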
# [13] = molecular target: Muscarinic acetylcholine receptor M1 (Homo sapiens) (UniProt P11229); assay: Cholinergic receptor muscarinic 1 (CHRM1) small molecule antagonists, cell-based qHTS assay (AID 1963588); note: nearly all actives have a fitted effect of over 40% in size
# In short: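 Compounds were tested at 15 concentrations in three independent runs. Dye-loaded CHRM1-CHO cells were exposed 5 min at room temperature before stimulation by acetylcholine added at 50nM. Intracellular calcium was read kinetically on FDSS for 3 min.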
# [14] = molecular target: Muscarinic acetylcholine receptor M1 (Homo sapiens) (UniProt P11229); assay: Cholinergic receptor muscarinic 1 (CHRM1) small molecule agonists, cell-based qHTS assay (AID 1963589); note: nearly all actives have a fitted effect of over 35% in size
# In short: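 qHTS, 15-point titration, 3 independent runs: compounds pin-transferred onto dye-loaded CHRM1-CHO cells (human M1), calcium fluorescence followed every second to detect agonism.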
# [15] = molecular target: D(2) dopamine receptor (Homo sapiens) (UniProt P14416); assay: Dopamine D2 receptor (DRD2) small molecule agonists, cell-based qHTS assay (AID 1963594); note: nearly all actives have a fitted effect of over 35% in size
# In short: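 HEK293 cells stably expressing human DRD2, pre-treated with PDE inhibitor Ro20-1724 (0.1 mM final) and compound 10 min at room temperature, then stimulated with NKH477 (200nM […]) for 30 min. cAMP read by HTRF (665/620 nm).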
# [16] = molecular target: D(2) dopamine receptor (Homo sapiens) (UniProt P14416); assay: Dopamine D2 receptor (DRD2) small molecule antagonists, cell-based qHTS assay (AID 1963595; active = well fitted inhibition curve with a large enough effect in the signal ratio in the repeat runs, with a control signal flat; the % refers to the signal ratio)
# In short: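 DRD2-HEK293; 0.1 mM Ro20-1724; cpd 10 min RT; NKH477 200 nM + quinpirole 12 nM, 30 min RT; HTRF cAMP (cAMP-d2/anti-cAMP cryptate), 665/620 nm ratio after 1 h.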
# [17] = cAMP Responsive Elements (CRE) small molecule antagonists, cell-based qHTS assay (AID 1963591; active = well fitted inhibition curve with a large enough effect in the signal ratio in the repeat runs, not every such curve was filed as active; the % refers to the signal ratio)
# In short: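 Fluorescence intensity from cleaved LiveBLAzer B/G substrate (2 h, room temperature) quantified CRE-bla activity in HEK 293T cells exposed 3 h to compound with 0.25 uM final NKH477.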
# [18] = molecular target: Beta-2 adrenergic receptor (Homo sapiens) (UniProt P07550); assay: Adrenergic beta2 receptor (ADRB2) small molecule antagonists, cell-based qHTS assay (AID 1963592); note: series mostly up to about 92 µM; nearly all actives have a fitted effect of over 50% in size
# In short: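 Assay format: CHO-ADRB2 cells, 18-20hr seeding at 37C/5% CO2, then compound plus 1nM isoproterenol agonist mix for 0.5hr RT. Homogeneous time-resolved fluorescence cAMP detection after 1hr, expressed as 665/615 nm ratio.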
# [19] = molecular target: Beta-2 adrenergic receptor (Homo sapiens) (UniProt P07550); assay: Adrenergic beta2 receptor (ADRB2) small molecule agonists, cell-based qHTS assay (AID 1963593);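 note: CHO cells stably overexpressing human ADRB2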
# In short: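 CHO cells stably over-expressing ADRB2 were plated overnight at 37C, then dosed with compounds plus a stimulation mix containing 100uM IBMX and 25uM Ro-20-1724 for 0.5hr at room temperature. cAMP was measured by HTRF competition, 1hr.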
# [20] = cAMP Responsive Elements (CRE) small molecule agonists, cell-based qHTS assay (AID 1963590)
# In short: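 Quantitative HTS for CRE agonists: HEK 293T CRE-bla cells, overnight plating, 3 h compound incubation at 37 C/5% CO2, then 2 h room-temperature LiveBLAzer B/G FRET substrate loading.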
# Chain of Beta-2 adrenergic receptor (Homo sapiens) (P07550 whole entry, looked up): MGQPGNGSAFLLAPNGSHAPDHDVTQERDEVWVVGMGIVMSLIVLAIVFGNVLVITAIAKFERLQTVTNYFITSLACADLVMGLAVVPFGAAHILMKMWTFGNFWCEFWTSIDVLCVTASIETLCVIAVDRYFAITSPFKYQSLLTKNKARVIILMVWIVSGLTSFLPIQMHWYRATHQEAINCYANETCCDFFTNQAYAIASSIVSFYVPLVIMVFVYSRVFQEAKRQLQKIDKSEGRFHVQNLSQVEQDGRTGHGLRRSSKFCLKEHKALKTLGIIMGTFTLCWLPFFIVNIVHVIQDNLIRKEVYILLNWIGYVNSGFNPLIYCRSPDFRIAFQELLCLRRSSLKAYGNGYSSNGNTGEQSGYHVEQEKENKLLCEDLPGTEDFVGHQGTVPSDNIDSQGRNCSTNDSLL
# Chain of 5-hydroxytryptamine receptor 2A (Homo sapiens) (P28223 whole entry, looked up): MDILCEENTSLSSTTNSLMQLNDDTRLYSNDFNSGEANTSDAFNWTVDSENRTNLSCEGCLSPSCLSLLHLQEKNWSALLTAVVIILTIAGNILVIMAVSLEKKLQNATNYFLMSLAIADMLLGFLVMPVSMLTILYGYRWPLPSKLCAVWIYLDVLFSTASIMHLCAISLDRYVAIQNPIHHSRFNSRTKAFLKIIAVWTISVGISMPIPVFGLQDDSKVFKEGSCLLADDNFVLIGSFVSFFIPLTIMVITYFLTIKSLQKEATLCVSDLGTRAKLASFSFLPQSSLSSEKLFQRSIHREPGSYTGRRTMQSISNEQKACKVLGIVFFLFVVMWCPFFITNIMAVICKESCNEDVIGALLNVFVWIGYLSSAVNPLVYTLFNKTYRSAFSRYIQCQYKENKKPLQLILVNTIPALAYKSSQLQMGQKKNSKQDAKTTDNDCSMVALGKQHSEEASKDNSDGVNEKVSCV
# Chain of Muscarinic acetylcholine receptor M1 (Homo sapiens) (P11229 whole entry, looked up): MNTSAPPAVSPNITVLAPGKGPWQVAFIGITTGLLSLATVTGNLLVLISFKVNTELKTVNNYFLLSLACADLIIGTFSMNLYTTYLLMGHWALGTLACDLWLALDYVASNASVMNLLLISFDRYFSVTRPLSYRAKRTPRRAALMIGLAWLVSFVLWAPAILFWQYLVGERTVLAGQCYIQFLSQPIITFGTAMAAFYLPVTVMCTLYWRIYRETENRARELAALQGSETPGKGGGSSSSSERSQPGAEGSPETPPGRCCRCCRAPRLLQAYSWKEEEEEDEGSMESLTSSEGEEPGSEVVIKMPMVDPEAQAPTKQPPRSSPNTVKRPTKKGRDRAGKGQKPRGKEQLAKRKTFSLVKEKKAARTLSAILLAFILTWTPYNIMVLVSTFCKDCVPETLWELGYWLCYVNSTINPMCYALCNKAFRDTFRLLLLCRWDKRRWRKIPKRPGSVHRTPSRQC
# Chain of Gonadotropin-releasing hormone receptor (Homo sapiens) (P30968 whole entry, looked up): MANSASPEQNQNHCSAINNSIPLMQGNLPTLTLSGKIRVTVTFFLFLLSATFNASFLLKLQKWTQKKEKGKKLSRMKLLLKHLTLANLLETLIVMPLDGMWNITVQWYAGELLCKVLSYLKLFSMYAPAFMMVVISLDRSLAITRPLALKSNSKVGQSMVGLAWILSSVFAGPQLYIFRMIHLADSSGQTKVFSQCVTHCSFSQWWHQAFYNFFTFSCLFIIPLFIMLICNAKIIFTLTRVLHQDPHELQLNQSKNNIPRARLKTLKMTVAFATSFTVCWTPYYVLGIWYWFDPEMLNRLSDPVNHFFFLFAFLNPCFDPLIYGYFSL
# Chain of D(2) dopamine receptor (Homo sapiens) (P14416 whole entry, looked up): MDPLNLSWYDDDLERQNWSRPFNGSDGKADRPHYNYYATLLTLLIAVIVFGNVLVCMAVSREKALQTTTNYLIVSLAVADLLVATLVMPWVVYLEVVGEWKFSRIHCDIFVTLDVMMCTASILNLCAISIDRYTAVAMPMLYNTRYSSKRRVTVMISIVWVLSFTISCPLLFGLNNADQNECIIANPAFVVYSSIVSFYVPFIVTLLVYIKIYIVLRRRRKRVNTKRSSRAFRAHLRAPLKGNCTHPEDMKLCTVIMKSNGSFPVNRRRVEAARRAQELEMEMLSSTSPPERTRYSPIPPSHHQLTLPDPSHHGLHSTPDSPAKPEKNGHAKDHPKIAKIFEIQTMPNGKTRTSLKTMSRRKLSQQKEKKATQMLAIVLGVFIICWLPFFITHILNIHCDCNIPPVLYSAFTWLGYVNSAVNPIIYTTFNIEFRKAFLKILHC
# Chain of KiSS-1 receptor (Homo sapiens) (Q969F8 whole entry, looked up): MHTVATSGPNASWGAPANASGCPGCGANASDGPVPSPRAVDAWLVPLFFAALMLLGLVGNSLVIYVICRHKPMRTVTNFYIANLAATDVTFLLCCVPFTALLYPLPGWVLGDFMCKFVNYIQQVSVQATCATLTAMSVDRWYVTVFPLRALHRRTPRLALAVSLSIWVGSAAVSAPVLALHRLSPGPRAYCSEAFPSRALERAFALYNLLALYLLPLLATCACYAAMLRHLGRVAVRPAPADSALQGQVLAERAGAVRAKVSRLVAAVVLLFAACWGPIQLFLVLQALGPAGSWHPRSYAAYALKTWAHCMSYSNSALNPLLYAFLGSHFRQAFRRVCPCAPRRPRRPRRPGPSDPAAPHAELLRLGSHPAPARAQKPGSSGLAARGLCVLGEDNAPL
Compound,Potency [1],Potency [2],Potency [3],outcome [4],outcome [5],Potency [6],Potency [7],Potency [8],Potency [9],Potency [10],Potency [11],Potency [12],Potency [13],Potency [14],Potency [15],Potency [16],Potency [17],Potency [18],Potency [19],Potency [20]
COc1cc(C(=O)OC(COCCC(C)C)CN2CCOCC2)cc(OC)c1OC (configuration not stated),inactive,inactive,inactive,inactive,inactive,inactive,inactive,inactive,inactive,inactive,inactive,inactive,inactive,inactive,inactive,inactive,–,–,–,–
CC12CCCC=C1C(=O)OC2=O (configuration not stated),inactive,inactive,inactive,inactive,inactive,inactive,inactive,inactive,inactive,inactive,inactive,inactive,–,inactive,inactive,inactive,inactive,inactive,–,–
O=C(c1ccc(F)cc1)C1CCN(CCn2c(=O)[nH]c3ccccc3c2=O)CC1,inactive,inactive,inactive,inactive,inactive,inactive,inactive,inactive,inactive,inactive,inactive,inactive,inactive,inactive,inactive,inactive,–,inactive,inactive,–
COCCc1ccccn1,inactive,inactive,inactive,inactive,inactive,inactive,inactive,inactive,inactive,inactive,inactive,inactive,inactive,–,–,inactive,inactive,inactive,inactive,inactive
CC(C)NCCCC1(C(N)=O)c2ccccc2-c2ccccc21,inactive,inactive,inactive,inactive,inactive,inactive,inactive,inactive,inactive,inactive,inactive,inactive,–,inactive,inactive,–,inactive,inactive,inactive,inactive
CNC(=O)CN(CCN(CCN(CC(=O)[O-])CC(=O)NC)CC(=O)[O-])CC(=O)[O-].O.[Gd+3],inactive,inactive,inactive,inactive,inactive,inactive,inactive,inactive,inactive,inactive,inactive,inactive,–,inactive,–,inactive,inactive,inactive,–,inactive
O=C1c2ccccc2C(=O)C1c1ccc(Br)cc1,inactive,inactive,inactive,inactive,inactive,inactive,inactive,inactive,inactive,inactive,inactive,inactive,inactive,inactive,inactive,inactive,–,inactive,inactive,–
COc1cccc([C@H](O)C2CCN(CCc3ccc(F)cc3)CC2)c1OC,inactive,inactive,inactive,inactive,inactive,inactive,inactive,inactive,inactive,inactive,inactive,–,inactive,inactive,inactive,inactive,inactive,inactive,–,inactive
N#CCc1ccc(Cl)cc1Cl,inactive,inactive,inactive,inactive,inactive,inactive,inactive,inactive,inactive,inactive,inactive,inactive,–,inactive,–,inactive,inactive,inactive,–,inactive
O=C(CS)Nc1ccccc1,inactive,29.8 µM (active),inactive,inactive,inactive,inactive,inactive,inactive,inactive,inactive,inactive,inactive,inactive,inactive,inactive,–,inactive,–,–,–
O=[N+]([O-])c1ccc(F)c(Cl)c1,inactive,inactive,inactive,inactive,inactive,inactive,inactive,inactive,inactive,inactive,inactive,inactive,inactive,inactive,inactive,inactive,inactive,–,–,–
CCC1(CO)COCOC1,inactive,inactive,inactive,inactive,inactive,inactive,inactive,inactive,inactive,inactive,inactive,inactive,–,inactive,inactive,inactive,inactive,inactive,–,inactive
[O-][n+]1cccc(/C(Cl)=N/OC[C@@H](O)CN2CCCCC2)c1,inactive,inactive,inactive,inactive,inactive,inactive,inactive,inactive,inactive,inactive,inactive,inactive,–,inactive,inactive,–,inactive,inactive,–,inactive
CCCCCC[C@@H](CCC)C(=O)O,inactive,inactive,inactive,inactive,inactive,inactive,inactive,inactive,inactive,inactive,inactive,inactive,inactive,–,inactive,inactive,inactive,inactive,–,inactive
COc1ccc(-c2cc(C(F)F)nn2-c2ccc(S(N)(=O)=O)cc2)cc1F,inactive,inactive,inactive,inactive,inactive,inactive,inactive,inactive,inactive,inactive,inactive,inactive,inactive,inactive,inactive,inactive,–,–,–,–
CCOC(=O)c1ccc(I)cc1,inactive,inactive,inactive,inactive,inactive,inactive,inactive,inactive,inactive,inactive,inactive,inactive,inactive,inactive,inactive,inactive,inactive,inactive,–,–
